Data from PubChem BioAssay (NCI).
Compounds without any hit were thinned out: in the full panel of roughly 79,000, 15% have a hit. Cut-off read from the data, not from the text of the source: active = growth inhibition above about 70%; inactive = the rest. Where a SMILES comes first, the peptide text is derived from it. Bridges are numbered along the chain shown (N, C = ends). The star is where a group is joined. Cbz = O=C(OCc1ccccc1)*; OBn = c1ccc(CO*)cc1

Assays:
[1] = NCI Yeast Anticancer Drug Screen. Data for the rad50 strain (AID 155);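 note: 0% = growth of vehicle-only cultures of the same strain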; conditions: S. cerevisiae rad50 strain growth inhibition; at 50.0 µM; stronger effect = higher value
How it was run: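 Genetically altered yeast (DNA repair pathway); compound treatment; growth inhibition vs vehicle ctrl.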

[2] = NCI Yeast Anticancer Drug Screen. Data for the mec2-1 strain (AID 157); conditions: S. cerevisiae mec2-1 strain, at 50.0 µM, stronger effect = higher value
How it was run: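 Each compound was tested on mec2-1 yeast, a strain altered in DNA damage repair or cell cycle control. Growth inhibition is reported relative to vehicle.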

[3] = NCI Yeast Anticancer Drug Screen. Data for the sgs1 mgt1 strain (AID 161);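 note: 0% = growth of cultures given vehicle only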; conditions: S. cerevisiae sgs1 mgt1 strain, at 50.0 µM, stronger effect = higher value
How it was run: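 Genetically altered yeast, compound exposure, growth inhibition relative to vehicle.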

[4] = NCI Yeast Anticancer Drug Screen. Data for the cln2 rad14 strain (AID 165);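 note: 0% = growth equal to vehicle treated cultures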; conditions: S. cerevisiae cln2 rad14 strain, at 50.0 µM, stronger effect = higher value
How it was run: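 Test compounds were added to cln2 rad14 yeast cultures; inhibition of growth was then determined by comparison with vehicle treatment.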

[5] = NCI Yeast Anticancer Drug Screen. Data for the bub3 strain (AID 167); conditions: S. cerevisiae bub3 mutant strain, at 50.0 µM, stronger effect = higher value
How it was run: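 Yeast carrying a defined mutation is treated with each compound, and growth is compared with that of vehicle-exposed cells to give inhibition.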

[6] = NCI Yeast Anticancer Drug Screen. Data for the mlh1 rad18 strain (AID 175); conditions: S. cerevisiae mlh1 rad18 strain growth inhibition; at 50.0 µM; stronger effect = higher value
How it was run: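 Inhibition values reflect reduced growth of mutant yeast versus vehicle-treated controls following compound exposure; the mutations affect DNA damage repair.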

Measured: growth inhibition

COc1cc2c(c(OC)c1OC)-c1cccc(=O)cc1C(NC(C)=O)CC2 (stereo not given)
inactive: [1] -3.65% | [2] -14.2% | [3] -3.35% | [4] 8.9% | [5] -2.2% | [6] 21.1%

CCCCc1c2c(nn1C(C)=O)C(=O)C=C(Nc1ccccc1)C2=O
inactive: [1] 21.8% | [2] 21.8% | [3] 19.7% | [4] -7.65% | [5] 4.7% | [6] 9.5%

Cc1ccc(S(=O)(=O)NC(=O)N(Cc2ccccc2)C(C)(C)C)cc1
inactive: [1] 3.4% | [2] 20.4% | [3] 16.1% | [4] -0.15% | [5] 14.2% | [6] 16.9%

C[N+](C)(Cc1ccccc1)c1ccccc1
inactive: [1] -3.7% | [2] -6% | [3] -0.15% | [4] -34.9% | [5] 4.1% | [6] -11.2%

COc1ccc2nc(C)cc(N/N=C/c3cccc(C)n3)c2c1
inactive: [1] 3.95% | [2] -19.2% | [3] -1.55% | [4] -0.8% | [5] -29.8% | [6] -22.1%

CS(=O)(=O)OC1CCCS(=O)(=O)c2ccccc21 (stereo not given)
inactive: [1] -12.9% | [2] -12.8% | [3] 3.65% | [4] -46.9% | [5] -1% | [6] -6.45%

COC(=O)Oc1ccccc1C(=O)O
inactive: [1] -25.2% | [2] -22.6% | [3] -15.6% | [4] 0.2% | [5] -24.6% | [6] -5.55%

O=[N+]([O-])c1ccc(OCCSc2ccccc2)cc1
inactive: [1] 9% | [2] 33% | [3] 55% | [4] 12.6% | [5] 60.2% | [6] 12.8%

CC1=NC(=Cc2ccccc2O)C(=O)N1n1c(-c2ccccc2)nc2ccccc2c1=O
inactive: [1] 22.4% | [2] 17.7% | [3] 51.5% | [4] 16.6% | [5] 42.5% | [6] 44.5%

C=C(Cl)COC(=O)C(C)O (stereo not given)
inactive: [1] 3% | [2] -12.2% | [3] -7.55% | [4] 24.4% | [5] -7.4% | [6] 8.95%

COC(=O)C(C(=O)C(=O)Nc1cccc(OC)c1)c1cnc2ccccc2n1 (stereo not given)
inactive: [1] -16.4% | [2] -8.85% | [3] -9.45% | [4] 21.2% | [5] 6.9% | [6] -10.5%

COC(=O)CCCc1c[nH]c2ccccc12
inactive: [1] 7.2% | [2] -9.8% | [3] -3.9% | [4] -0.95% | [5] 14.2% | [6] -1.05%

O=C(Oc1c(Cl)cc(Cl)cc1Cl)c1ccc([N+](=O)[O-])cc1
inactive: [1] 9.2% | [2] 10.8% | [3] 5.45% | [4] -8.65% | [5] -9.45% | [6] -1.15%

CC(C)(CNC(=O)C12CC3CC(CC(C3)C1)C2)NC(=O)C12CC3CC(CC(C3)C1)C2
inactive: [1] 15.9% | [2] 12.5% | [3] 14.1% | [4] 11.1% | [5] 0.85% | [6] 27.8%

CS(=O)(=O)OCCCSCCSCCCOS(C)(=O)=O
inactive: [1] -4% | [2] -0.05% | [3] 3.1% | [4] -4.8% | [5] -11.2% | [6] -10.1%

Cc1c(Cl)ccc2c1NC(=O)C2(O)C1Cc2ccccc2C1=O (stereo not given)
inactive: [1] 44.5% | [2] 21.1% | [3] 37.5% | [4] 34% | [5] 15.1% | [6] 28%

O=C1c2cc(Cl)ccc2-c2ccc(Cl)cc21
inactive: [1] 2.75% | [2] 2.85% | [3] -4.85% | [4] -11.8% | [5] -1.2% | [6] 1.05%

COC(=O)C1CCC(=O)NCCCCC(NC(=O)C(CC(=O)OCc2ccccc2)NC(=O)OCc2ccccc2)C(=O)N1 (stereo not drawn) (Cbz-Asp(OBn)-Lys-Glu-OMe; lactam 2-3; configuration not given here)
inactive: [1] -2% | [2] 3.95% | [3] 23.3% | [4] 11.8% | [5] 28.4% | [6] -23.7%

O=C1CCC(N2C(=O)c3ccccc3C2=O)C(=O)O1 (stereo not given)
inactive: [1] -21.9% | [2] -5.45% | [3] -0.95% | [4] -38% | [5] 8.5% | [6] -12.9%

CN(C)C(=O)c1cccnc1
inactive: [1] 0.25% | [2] -4.25% | [3] -4.8% | [4] 27.1% | [5] -18.2% | [6] -2.35%
